Source: PubChem BioAssay (NCI)
About 83,000 compounds went through this panel and 20% of them were active in at least one assay; those are over-represented in the sample as a whole.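 The endpoint reported here, percent growth, reads 100 for growth as untreated, 0 for no net growth and -100 for all cells dead.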 Unmarked numbers belong to inactive results. Active and inactive are the calls of the source. How the source made its calls: active means growth percent below 10; inactive means the rest.

Assays:
Assay in all cases: NCI-60 one-dose screen, 48 h (100 = growth as untreated, 0 = no growth, -100 = all killed)
Settings in all cases: 10 µM
[1] = test system: RPMI-8226 leukemia
[2] = test system: OVCAR-8 ovarian
[3] = test system: OVCAR-5 ovarian
[4] = test system: OVCAR-4 ovarian
[5] = test system: SK-OV-3 ovarian
[6] = test system: IGROV1 ovarian
[7] = test system: OVCAR-3 ovarian
[8] = test system: HS 578T breast
[9] = test system: NCI/ADR-RES ovarian
[10] = test system: T-47D breast
[11] = test system: BT-549 breast
[12] = test system: MDA-MB-435 melanoma
[13] = test system: SW-620 colon
[14] = test system: MCF7 breast
[15] = test system: HCT-116 colon
[16] = test system: HCC-2998 colon
[17] = test system: KM12 colon
[18] = test system: MDA-MB-468 breast

Cc1ccc(-c2cc(-c3cc4ccccc4nc3Cl)[nH]c(=O)n2)cc1
growth [1]: -30.1% (active) | growth [2]: -49.3% (active) | growth [3]: -8.44% (active) | growth [4]: 48.1% | growth [5]: 51.6% | growth [6]: 28.6% | growth [7]: 8.33% (active) | growth [8]: 1.21% (active) | growth [9]: -38.8% (active) | growth [10]: 3.13% (active) | growth [11]: -76.8% (active) | growth [12]: 19.1% | growth [13]: -46.3% (active) | growth [14]: 1.81% (active) | growth [15]: -72.8% (active) | growth [16]: -1.29% (active) | growth [17]: -18.6% (active) | growth [18]: -7.37% (active)

COc1cccc(/C=C2\N=C(C)N(CCc3ccc(S(N)(=O)=O)cc3)C2=O)c1
growth [1]: 97.2% | growth [2]: 102% | growth [3]: 99.8% | growth [4]: 104% | growth [5]: 112% | growth [6]: 103% | growth [7]: 113% | growth [8]: 98.6% | growth [9]: 104% | growth [10]: 97.3% | growth [11]: 100% | growth [12]: 114% | growth [13]: 105% | growth [14]: 95.2% | growth [15]: 97.8% | growth [16]: 117% | growth [17]: 104% | growth [18]: 113%

CN1CCN(Cc2ccc(C(=O)Nc3cccc(Nc4ccc5cc(O)ccc5n4)c3)cc2C(F)(F)F)CC1
growth [1]: -51.3% (active) | growth [2]: 4.28% (active) | growth [3]: -25% (active) | growth [4]: 6.75% (active) | growth [5]: 26.3% | growth [6]: -37.8% (active) | growth [7]: -58.9% (active) | growth [8]: -2.79% (active) | growth [9]: 28.6% | growth [10]: -11.7% (active) | growth [11]: 78.1% | growth [12]: -85.5% (active) | growth [13]: -83.1% (active) | growth [14]: -78.4% (active) | growth [15]: 1.51% (active) | growth [16]: -97.3% (active) | growth [17]: -48% (active) | growth [18]: -89.4% (active)

O=C1Nc2cc(Cl)ccc2/C1=C/c1cccc(OCc2ccc(Br)cc2F)c1
growth [1]: -20.1% (active) | growth [2]: -15.8% (active) | growth [3]: 30.2% | growth [4]: 39.1% | growth [5]: 40.7% | growth [6]: 20.2% | growth [7]: -39% (active) | growth [8]: -10.1% (active) | growth [9]: -35.1% (active) | growth [10]: 9.72% (active) | growth [11]: 10.5% | growth [12]: -64.4% (active) | growth [13]: 19.5% | growth [14]: 5.38% (active) | growth [15]: 1.63% (active) | growth [16]: 26% | growth [17]: 1.67% (active) | growth [18]: -9.05% (active)

O=C(c1ccc(O)cc1)C1[C@H](c2ccc(Br)cc2)[C@@H](c2ccccc2)NC12C(=O)Nc1ccc(Br)cc12 (stereo partly specified)
growth [1]: 1.12% (active) | growth [2]: 12% | growth [3]: -4.82% (active) | growth [4]: 14.3% | growth [5]: 13.2% | growth [6]: -6.01% (active) | growth [7]: -38.9% (active) | growth [8]: -6.2% (active) | growth [9]: -2.8% (active) | growth [10]: 22.2% | growth [11]: 39.3% | growth [12]: -25.1% (active) | growth [13]: -28% (active) | growth [14]: -18% (active) | growth [15]: 8.14% (active) | growth [16]: -83.9% (active) | growth [17]: -24.7% (active) | growth [18]: -54% (active)

O=C(Nc1ccncc1)c1ccc(-n2c(=O)[nH]c3ccccc3c2=O)cc1
growth [1]: 100% | growth [2]: 96% | growth [3]: 100% | growth [4]: 93.3% | growth [5]: 99.3% | growth [6]: 107% | growth [7]: 113% | growth [8]: 92.4% | growth [9]: 103% | growth [10]: 81.7% | growth [11]: 92.6% | growth [12]: 103% | growth [13]: 101% | growth [14]: 92.3% | growth [15]: 99.1% | growth [16]: 107% | growth [17]: 110% | growth [18]: 69.6%

COc1ccc(/C(C)=N/N=C2C(=O)N(C)c3ccc(Br)cc32)cc1S(N)(=O)=O
growth [1]: 79.3% | growth [2]: 27.4% | growth [3]: 81.4% | growth [4]: 48.4% | growth [5]: 58.8% | growth [6]: 71.5% | growth [7]: 69.6% | growth [8]: 39.7% | growth [9]: 68.2% | growth [10]: 52.6% | growth [11]: 29.2% | growth [12]: 95.9% | growth [13]: 85.7% | growth [14]: 57.8% | growth [15]: 74.4% | growth [16]: 98.3% | growth [17]: 97.8% | growth [18]: 70.2%

CC(=O)Nc1ccc(-c2cn(-c3cccc(C(=O)Nc4cc(C(F)(F)F)cc(C(F)(F)F)c4)c3)nn2)cn1
growth [1]: -43.7% (active) | growth [2]: -32.8% (active) | growth [3]: -10.6% (active) | growth [4]: -24.6% (active) | growth [5]: -21.1% (active) | growth [6]: -38.4% (active) | growth [7]: -30.9% (active) | growth [8]: -9.63% (active) | growth [9]: 1.76% (active) | growth [10]: 33.9% | growth [11]: -39.6% (active) | growth [12]: -34.3% (active) | growth [13]: -31.5% (active) | growth [14]: -25% (active) | growth [15]: 10.6% | growth [16]: -62.1% (active) | growth [17]: -27.6% (active) | growth [18]: -46.5% (active)

O=C1Nc2cc(-c3ccc(NC(=O)c4cccc([N+](=O)[O-])c4)cc3)ccc2/C1=C/c1ccc[nH]1
growth [1]: 82.9% | growth [2]: 90.4% | growth [3]: 99.6% | growth [4]: 52.3% | growth [5]: 115% | growth [6]: 95.7% | growth [7]: 99.4% | growth [8]: 108% | growth [9]: 89.5% | growth [10]: 27.5% | growth [11]: 120% | growth [12]: 105% | growth [13]: 79.8% | growth [14]: 2.65% (active) | growth [15]: 103% | growth [16]: 62.2% | growth [17]: 14.5% | growth [18]: -10.9% (active)

CN1CCN(c2ccc(Nc3nc(N4CCN(S(=O)(=O)c5ccc(F)cc5)CC4)c4sccc4n3)cc2)CC1
growth [1]: -24.2% (active) | growth [2]: -85% (active) | growth [3]: -96.8% (active) | growth [4]: -89.3% (active) | growth [5]: -87.2% (active) | growth [6]: -86.4% (active) | growth [7]: -79% (active) | growth [8]: -47.7% (active) | growth [9]: -83% (active) | growth [10]: -62.7% (active) | growth [11]: 65.2% | growth [12]: -100% (active) | growth [13]: -63.8% (active) | growth [14]: -77.6% (active) | growth [15]: -51.1% (active) | growth [16]: -90.7% (active) | growth [17]: -74.8% (active) | growth [18]: -96.7% (active)

O=C1Nc2ccc(Cl)cc2/C1=C/c1cccc(OCc2ccccn2)c1
growth [1]: -45.3% (active) | growth [2]: -42.6% (active) | growth [3]: -45.2% (active) | growth [4]: 4.17% (active) | growth [5]: 4.02% (active) | growth [6]: 0.125% (active) | growth [7]: -35.8% (active) | growth [8]: -1.17% (active) | growth [9]: -23.8% (active) | growth [10]: -2.11% (active) | growth [11]: -7.83% (active) | growth [12]: -39.2% (active) | growth [13]: -38% (active) | growth [14]: -0.24% (active) | growth [15]: -98.3% (active) | growth [16]: -73.2% (active) | growth [17]: -32.3% (active) | growth [18]: -30% (active)

COc1ccccc1[C@H]1C(C(=O)c2ccc(Cl)cc2)C2(N[C@@H]1c1ccccc1)C(=O)Nc1ccc(Cl)cc12 (stereo partly specified)
growth [1]: 6.41% (active) | growth [2]: 12.2% | growth [3]: -8.45% (active) | growth [4]: 24% | growth [5]: 28.8% | growth [6]: 22.1% | growth [7]: 3.66% (active) | growth [8]: -2.19% (active) | growth [9]: -65.5% (active) | growth [10]: 5.84% (active) | growth [11]: -1.27% (active) | growth [12]: -44.4% (active) | growth [13]: 6.3% (active) | growth [14]: -4.87% (active) | growth [15]: 10.1% | growth [16]: -18.8% (active) | growth [17]: 9.71% (active) | growth [18]: -43.9% (active)

O=C(Nc1nc2ccc([N+](=O)[O-])cc2s1)Nc1cc(Cl)ccc1I
growth [1]: -40.9% (active) | growth [2]: -13.6% (active) | growth [3]: 15.1% | growth [4]: 0.91% (active) | growth [5]: -9.56% (active) | growth [6]: 13.8% | growth [7]: -21.2% (active) | growth [8]: -21.5% (active) | growth [9]: -34.5% (active) | growth [10]: -25.9% (active) | growth [11]: -87.2% (active) | growth [12]: -52.1% (active) | growth [13]: -50.3% (active) | growth [14]: -28.9% (active) | growth [15]: -78.8% (active) | growth [16]: -41.6% (active) | growth [17]: -48.7% (active) | growth [18]: -43.5% (active)

C/C(=C\CC/C=C(\C)CC/C=C(\C)CC[C@@H](O)C(C)(C)O)CC/C=C(\C)CC[C@@H](O)C(C)(C)O
growth [1]: -11.4% (active) | growth [2]: 47.6% | growth [3]: 56.1% | growth [4]: 42% | growth [5]: 64.4% | growth [6]: 76.8% | growth [7]: 42.6% | growth [8]: 39% | growth [9]: 30.2% | growth [10]: 6.38% (active) | growth [11]: 8.56% (active) | growth [12]: 39.5% | growth [13]: 43% | growth [14]: 13.8% | growth [15]: 10% | growth [16]: 31.7% | growth [17]: 25.5% | growth [18]: 0.844% (active)

O=C1Nc2cc(-c3ccc(NC(=O)c4cccs4)cc3)ccc2/C1=C/c1ccc[nH]1
growth [1]: 52.4% | growth [2]: 63.4% | growth [3]: 89.7% | growth [4]: 50.4% | growth [5]: 108% | growth [6]: 97.8% | growth [7]: 69.6% | growth [8]: 73.3% | growth [9]: 62.1% | growth [10]: 22.2% | growth [11]: 91.7% | growth [12]: 102% | growth [13]: 60.3% | growth [14]: -12.7% (active) | growth [15]: 53.3% | growth [16]: 79.5% | growth [17]: 39.3% | growth [18]: -19.7% (active)

COc1ccc([C@H]2C(C(=O)c3ccc(Cl)cc3)C3(N[C@@H]2c2ccccc2)C(=O)Nc2ccc(Br)cc23)cc1 (stereo partly specified)
growth [1]: -10.6% (active) | growth [2]: 14.9% | growth [3]: -20% (active) | growth [4]: 17.2% | growth [5]: 22.6% | growth [6]: 7.23% (active) | growth [7]: -30.8% (active) | growth [8]: -7.39% (active) | growth [9]: -27.2% (active) | growth [10]: 21.2% | growth [11]: 21.9% | growth [12]: -36.6% (active) | growth [13]: 7.87% (active) | growth [14]: -7.25% (active) | growth [15]: 1.73% (active) | growth [16]: -41% (active) | growth [17]: -5.82% (active) | growth [18]: -7.76% (active)

CCN(CC)CCOc1ccc(C(=C(C)c2ccccc2)c2ccc(OCCN(CC)CC)cc2)cc1
growth [1]: -35.4% (active) | growth [2]: 25.2% | growth [3]: 24.9% | growth [4]: 13.6% | growth [5]: 58% | growth [6]: 34% | growth [7]: -7.71% (active) | growth [8]: -8.15% (active) | growth [9]: 29% | growth [10]: -85.3% (active) | growth [11]: 50.4% | growth [12]: -83% (active) | growth [13]: -4.84% (active) | growth [14]: -61.8% (active) | growth [15]: 6.73% (active) | growth [16]: -5.25% (active) | growth [17]: 0.838% (active) | growth [18]: -18.5% (active)
